Assays:
Assay in all cases: log2 ratio of Biotin-Ahx-Ub-VS probe labelling (fragment/DMSO); higher = less target engagement (more negative = stronger competition), active = hit call of the paper (q ≤ 0.05, log2 ratio ≤ -1)
Conditions in all cases: compound concentration: 200 uM; treatment time: 3 h
USP19 = biological target: T1, USP19 (UniProt O94966)
T1 sequence (whole entry): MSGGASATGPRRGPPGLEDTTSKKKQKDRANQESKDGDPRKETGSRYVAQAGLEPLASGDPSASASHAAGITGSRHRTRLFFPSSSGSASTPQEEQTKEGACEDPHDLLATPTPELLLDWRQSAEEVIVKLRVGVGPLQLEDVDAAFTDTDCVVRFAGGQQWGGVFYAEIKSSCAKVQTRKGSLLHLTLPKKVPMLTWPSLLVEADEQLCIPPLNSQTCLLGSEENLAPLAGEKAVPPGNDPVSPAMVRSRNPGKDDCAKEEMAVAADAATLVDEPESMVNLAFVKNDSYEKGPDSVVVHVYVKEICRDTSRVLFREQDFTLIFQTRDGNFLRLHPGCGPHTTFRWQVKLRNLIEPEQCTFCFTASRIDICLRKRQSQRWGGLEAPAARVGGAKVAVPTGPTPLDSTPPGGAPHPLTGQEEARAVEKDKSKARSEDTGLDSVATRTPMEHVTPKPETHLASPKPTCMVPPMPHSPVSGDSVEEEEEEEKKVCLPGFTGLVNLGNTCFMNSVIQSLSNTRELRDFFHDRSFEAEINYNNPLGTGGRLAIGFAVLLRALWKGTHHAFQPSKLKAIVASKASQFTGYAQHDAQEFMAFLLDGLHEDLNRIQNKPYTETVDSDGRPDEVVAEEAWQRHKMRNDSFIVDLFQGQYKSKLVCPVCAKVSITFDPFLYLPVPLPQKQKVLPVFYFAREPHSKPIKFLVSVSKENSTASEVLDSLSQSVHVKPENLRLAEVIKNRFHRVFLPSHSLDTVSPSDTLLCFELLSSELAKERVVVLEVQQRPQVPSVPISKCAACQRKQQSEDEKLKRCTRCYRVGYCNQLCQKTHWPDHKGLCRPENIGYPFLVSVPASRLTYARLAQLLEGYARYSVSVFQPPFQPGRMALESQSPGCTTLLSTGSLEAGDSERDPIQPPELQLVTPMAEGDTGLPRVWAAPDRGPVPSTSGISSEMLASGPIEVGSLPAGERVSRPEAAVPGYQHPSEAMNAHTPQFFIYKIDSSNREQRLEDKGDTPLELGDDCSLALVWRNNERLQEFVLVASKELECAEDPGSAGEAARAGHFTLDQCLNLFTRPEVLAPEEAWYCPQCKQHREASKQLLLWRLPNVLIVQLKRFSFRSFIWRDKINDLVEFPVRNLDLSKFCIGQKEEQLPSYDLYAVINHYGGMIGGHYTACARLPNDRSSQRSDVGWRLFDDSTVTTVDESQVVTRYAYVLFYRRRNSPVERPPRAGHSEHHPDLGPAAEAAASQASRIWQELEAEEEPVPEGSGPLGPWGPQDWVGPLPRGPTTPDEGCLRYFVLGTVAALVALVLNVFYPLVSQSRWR
In short: (§1)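 Average log2 ratios of fragment over vehicle were obtained by unpaired t-test from global-median-normalised Spectronaut label-free quantities. Proteins with ≥2 unique peptides were included. HEK293T lysate (495 µg per sample) was treated in triplicate with fragment at 200 µM or vehicle for 3 h, then with Biotin-Ahx-Ub-VS at 0.5 µM final for 1 h, and labelled DUBs were NeutrAvidin-enriched and run by diaPASEF LC-MS/MS.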

USP24 = USP24 (UniProt Q9UPU5)
In short: as §1

USP25 = biological target: T2, USP25 (UniProt Q9UHP3)
T2 sequence (whole entry): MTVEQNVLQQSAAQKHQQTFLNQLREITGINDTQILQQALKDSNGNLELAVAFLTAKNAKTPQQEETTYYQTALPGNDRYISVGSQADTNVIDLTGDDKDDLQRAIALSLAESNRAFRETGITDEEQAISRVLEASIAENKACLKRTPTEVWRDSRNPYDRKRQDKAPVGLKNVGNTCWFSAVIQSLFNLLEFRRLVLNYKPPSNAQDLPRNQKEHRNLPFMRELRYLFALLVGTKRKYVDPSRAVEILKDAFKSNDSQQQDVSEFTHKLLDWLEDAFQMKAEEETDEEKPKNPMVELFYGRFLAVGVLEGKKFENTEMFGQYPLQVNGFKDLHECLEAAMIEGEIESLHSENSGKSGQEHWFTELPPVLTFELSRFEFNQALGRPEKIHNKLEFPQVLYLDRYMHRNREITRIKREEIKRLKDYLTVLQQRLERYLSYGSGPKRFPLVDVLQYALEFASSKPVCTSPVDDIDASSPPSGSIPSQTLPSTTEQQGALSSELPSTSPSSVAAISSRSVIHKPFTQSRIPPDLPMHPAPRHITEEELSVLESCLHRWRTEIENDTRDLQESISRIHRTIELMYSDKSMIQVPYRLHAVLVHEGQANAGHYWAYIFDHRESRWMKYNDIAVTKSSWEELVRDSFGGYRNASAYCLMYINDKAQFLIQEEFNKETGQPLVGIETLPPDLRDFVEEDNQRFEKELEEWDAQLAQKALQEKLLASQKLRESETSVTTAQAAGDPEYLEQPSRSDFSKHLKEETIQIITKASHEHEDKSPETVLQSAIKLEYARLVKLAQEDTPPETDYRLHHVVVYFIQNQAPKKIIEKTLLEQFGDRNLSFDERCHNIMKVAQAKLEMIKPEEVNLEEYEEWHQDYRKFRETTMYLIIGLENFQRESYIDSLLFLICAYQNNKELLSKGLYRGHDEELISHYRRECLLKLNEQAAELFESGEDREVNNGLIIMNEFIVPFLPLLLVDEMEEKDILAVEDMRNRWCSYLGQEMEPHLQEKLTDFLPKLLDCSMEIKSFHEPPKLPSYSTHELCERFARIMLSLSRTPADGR
In short: as §1

USP28 = biological target: T3, USP28 (UniProt Q96RU2)
T3 sequence (whole entry): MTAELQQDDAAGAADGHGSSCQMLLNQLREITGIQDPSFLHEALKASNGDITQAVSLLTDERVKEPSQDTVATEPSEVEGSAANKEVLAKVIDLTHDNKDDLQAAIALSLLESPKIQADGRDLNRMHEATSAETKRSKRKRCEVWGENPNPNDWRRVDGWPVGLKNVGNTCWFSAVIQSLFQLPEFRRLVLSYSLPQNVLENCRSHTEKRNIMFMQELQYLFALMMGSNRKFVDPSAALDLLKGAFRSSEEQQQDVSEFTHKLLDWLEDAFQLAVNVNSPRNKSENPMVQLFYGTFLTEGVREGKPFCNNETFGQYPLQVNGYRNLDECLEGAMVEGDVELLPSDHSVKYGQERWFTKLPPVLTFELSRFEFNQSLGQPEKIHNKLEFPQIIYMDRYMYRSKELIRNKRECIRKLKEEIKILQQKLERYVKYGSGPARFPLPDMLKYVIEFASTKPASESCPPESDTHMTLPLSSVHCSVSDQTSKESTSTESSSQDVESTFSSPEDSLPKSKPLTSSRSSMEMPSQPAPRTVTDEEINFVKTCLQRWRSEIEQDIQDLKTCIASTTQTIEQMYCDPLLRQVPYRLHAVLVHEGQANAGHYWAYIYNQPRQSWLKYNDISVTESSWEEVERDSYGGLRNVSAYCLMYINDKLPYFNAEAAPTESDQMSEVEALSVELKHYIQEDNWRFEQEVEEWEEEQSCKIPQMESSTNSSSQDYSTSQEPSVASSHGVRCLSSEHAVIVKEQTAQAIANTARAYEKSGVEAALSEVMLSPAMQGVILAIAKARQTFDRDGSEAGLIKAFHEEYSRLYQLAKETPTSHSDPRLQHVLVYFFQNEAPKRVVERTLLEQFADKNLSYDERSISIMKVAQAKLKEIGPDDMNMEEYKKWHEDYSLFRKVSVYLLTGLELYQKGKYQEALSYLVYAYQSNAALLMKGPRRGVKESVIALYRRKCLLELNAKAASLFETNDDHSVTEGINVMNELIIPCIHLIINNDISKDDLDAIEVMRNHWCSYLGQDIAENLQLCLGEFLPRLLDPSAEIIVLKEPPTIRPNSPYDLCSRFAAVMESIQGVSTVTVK
In short: as §1

Measured: log2 ratio of Biotin-Ahx-Ub-VS probe labelling

Sequence of USP24 (Q9UPU5 whole entry): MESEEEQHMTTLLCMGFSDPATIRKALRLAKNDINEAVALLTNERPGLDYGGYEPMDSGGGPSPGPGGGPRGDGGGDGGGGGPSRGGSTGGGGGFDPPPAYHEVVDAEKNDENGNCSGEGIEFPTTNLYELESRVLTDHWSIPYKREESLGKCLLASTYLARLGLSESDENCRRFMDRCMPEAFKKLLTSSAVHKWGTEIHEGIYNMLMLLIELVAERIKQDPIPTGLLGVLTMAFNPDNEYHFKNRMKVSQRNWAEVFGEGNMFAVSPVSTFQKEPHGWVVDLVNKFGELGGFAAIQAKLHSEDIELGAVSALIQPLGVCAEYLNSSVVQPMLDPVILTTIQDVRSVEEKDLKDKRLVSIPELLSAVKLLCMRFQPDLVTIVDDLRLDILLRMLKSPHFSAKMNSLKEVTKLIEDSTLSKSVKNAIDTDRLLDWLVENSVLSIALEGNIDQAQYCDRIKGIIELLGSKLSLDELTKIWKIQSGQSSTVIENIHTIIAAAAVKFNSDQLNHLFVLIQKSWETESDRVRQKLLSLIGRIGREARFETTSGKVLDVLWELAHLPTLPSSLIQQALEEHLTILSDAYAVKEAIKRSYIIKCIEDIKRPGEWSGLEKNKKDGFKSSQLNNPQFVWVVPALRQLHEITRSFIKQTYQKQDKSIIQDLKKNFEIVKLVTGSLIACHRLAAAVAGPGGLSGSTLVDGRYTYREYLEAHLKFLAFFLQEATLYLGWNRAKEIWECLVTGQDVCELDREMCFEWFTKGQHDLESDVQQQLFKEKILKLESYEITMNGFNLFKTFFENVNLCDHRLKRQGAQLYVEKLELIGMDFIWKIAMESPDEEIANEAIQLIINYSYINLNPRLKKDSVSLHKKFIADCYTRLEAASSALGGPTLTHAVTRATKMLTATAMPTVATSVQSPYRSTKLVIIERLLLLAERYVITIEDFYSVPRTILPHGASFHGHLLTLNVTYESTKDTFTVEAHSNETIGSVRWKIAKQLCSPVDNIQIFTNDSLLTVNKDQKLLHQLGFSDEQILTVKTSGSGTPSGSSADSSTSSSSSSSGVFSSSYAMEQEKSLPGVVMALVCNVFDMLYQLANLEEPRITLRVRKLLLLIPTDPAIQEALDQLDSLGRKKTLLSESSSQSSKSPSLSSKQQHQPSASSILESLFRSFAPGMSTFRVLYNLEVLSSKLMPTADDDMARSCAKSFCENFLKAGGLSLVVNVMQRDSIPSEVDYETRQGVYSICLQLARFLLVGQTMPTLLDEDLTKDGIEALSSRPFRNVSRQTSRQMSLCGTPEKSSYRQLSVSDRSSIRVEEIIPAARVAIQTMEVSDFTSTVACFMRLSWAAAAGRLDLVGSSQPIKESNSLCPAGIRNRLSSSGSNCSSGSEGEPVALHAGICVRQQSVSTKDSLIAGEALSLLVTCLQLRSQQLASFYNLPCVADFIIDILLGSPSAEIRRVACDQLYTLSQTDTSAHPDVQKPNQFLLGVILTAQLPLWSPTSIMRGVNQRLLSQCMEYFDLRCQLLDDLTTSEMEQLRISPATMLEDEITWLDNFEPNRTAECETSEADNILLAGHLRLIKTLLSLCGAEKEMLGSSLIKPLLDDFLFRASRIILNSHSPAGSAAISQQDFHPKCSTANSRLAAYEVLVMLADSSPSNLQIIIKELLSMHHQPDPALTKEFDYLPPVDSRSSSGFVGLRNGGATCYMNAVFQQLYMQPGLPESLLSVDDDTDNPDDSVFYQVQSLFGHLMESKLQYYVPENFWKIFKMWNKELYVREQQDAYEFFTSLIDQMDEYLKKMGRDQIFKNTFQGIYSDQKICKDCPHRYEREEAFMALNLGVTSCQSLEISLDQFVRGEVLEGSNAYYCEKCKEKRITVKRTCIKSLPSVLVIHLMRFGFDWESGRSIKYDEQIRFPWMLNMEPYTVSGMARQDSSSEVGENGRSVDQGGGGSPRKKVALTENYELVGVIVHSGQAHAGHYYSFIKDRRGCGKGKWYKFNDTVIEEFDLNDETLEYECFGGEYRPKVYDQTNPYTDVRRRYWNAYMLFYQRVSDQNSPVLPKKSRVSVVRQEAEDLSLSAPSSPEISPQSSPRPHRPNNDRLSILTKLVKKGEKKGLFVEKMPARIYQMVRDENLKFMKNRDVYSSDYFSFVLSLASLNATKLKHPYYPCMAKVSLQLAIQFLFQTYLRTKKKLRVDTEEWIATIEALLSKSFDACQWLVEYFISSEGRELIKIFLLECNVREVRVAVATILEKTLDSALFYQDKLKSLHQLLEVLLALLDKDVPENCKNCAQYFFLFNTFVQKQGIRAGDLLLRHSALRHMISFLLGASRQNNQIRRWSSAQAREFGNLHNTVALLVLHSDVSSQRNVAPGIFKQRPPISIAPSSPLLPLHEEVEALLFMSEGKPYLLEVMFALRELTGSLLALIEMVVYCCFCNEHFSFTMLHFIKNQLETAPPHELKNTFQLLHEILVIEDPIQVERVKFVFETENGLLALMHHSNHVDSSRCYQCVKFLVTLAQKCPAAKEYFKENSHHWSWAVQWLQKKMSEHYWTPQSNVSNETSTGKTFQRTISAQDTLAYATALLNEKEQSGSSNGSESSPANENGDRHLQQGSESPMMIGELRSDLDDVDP

Cl.Cn1c(CNC(=O)CCl)nc2cccnc21
inactive: USP19 -0.0671 | USP24 -0.218 | USP25 -0.148 | USP28 -0.316

— the supplement of paper PMC11732987, “Enantioselective OTUD7B fragment discovery through chemoproteomics screening and high-throughput optimisation” (Communications Chemistry, 2025)
